# Laboratory results taken from PubChem BioAssay (Tox21).
# Results filed as inconclusive are left out. Values without a mark were called inactive. The call rests on the fitted dose curve; in most records, active means well fitted cell-killing curve with a large enough effect in the repeat runs; inconclusive means weak or mixed curves, or effect the other way; inactive means flat fitted curve, though single readings scatter.
# Test: qHTS RealTime-Glo MT Cell Viability Assay in HEK293 cells - 16 hour (AID 1224872); further: top concentration of the series differs between compounds; nearly all actives have a fitted effect of over 50% in size
# Settings: RealTime-Glo luminescence; series mostly up to 76.8 µM; activity change, negative = cytotoxicity: at the top concentration
# Description: National Center for Advancing Translational Sciences [NCATS]
# NIH Chemical Genomics Center [NCGC]
# U.S. Environmental Protection Agency [EPA]
# National Institutes of Environmental Health Sciences [NIEHS]
# National Toxicology Program [NTP]
# U.S. Food and Drug Administration [FDA]
# Measure of cell viability is critical in the cell-base assay. Analysis of cell viability is necessary for the characterization of cell responses to cytotoxic drugs and environmental stress. A RealTime-Glo MT Cell Viability Assay to monitor cell viability in real time of continues cell culture during 40 hours of compound treatment was used to screen Tox21 10K library compounds in Hek293 cells. The RealTime-Glo MT Cell Viability Assay is a nonlytic, homogeneous, bioluminescent method to measure cell viability in real time using a simple, plate-based method. The assay involves adding NanoLuc luciferase and a cell-permeant prosubstrate to cells in culture. Viable cells reduce the proprietary prosubstrate to generate a substrate for NanoLuc luciferase. This substrate diffuses from cells into the surrounding culture medium, where it is rapidly used by the NanoLuc Enzyme to produce a luminescent signal. The signal correlates with the number of viable cells, making the assay well suited for cytotoxicity studies.
# Tox21 Assay Protocol Summary:
# The mixture of Hek293 cell suspension and reagents were dispensed at 600cells/6 ul/well in 1536-well tissue culture treated black solid bottom plates using a Multidrop dispenser. After the assay plates were incubated at a 37 C/5% CO2 incubator for 5 hours, 23 nL of compounds dissolved in DMSO, positive and negative controls was transferred to the assay plate by a pintool work station. The plates were incubated at 37 C for 40 hours. The luminescence intensity were measured at 0h, 8h, 16h, 24h, 32h and 40h time points using ViewLux plate reader during compound treatment.
# On the % scale 0 is the no-effect control and ±100 the full control effect.
row,SMILES,"activity change, negative = cytotoxicity"
1,O=C(Cc1ccccc1)OCc1ccccc1,-2.72%
2,CC1CCC(=O)O1 (stereo not given),-14.3%
3,CCOP(=S)(Oc1cnc(C(C)(C)C)nc1)OC(C)C (stereo not given),-13.3%
4,CCC(Cl)[N+](=O)[O-] (stereo not given),2.5%
5,O=C(O)c1ccc2[nH]cc(CCCCN3CC=C(c4ccccc4)CC3)c2c1,-2.45% [at 35.3 µM]
6,COC(=O)c1ccccc1S(=O)(=O)NC(=O)Nc1nc(C)cc(C)n1,12.1%
7,CCS(=O)(=O)CCSP(=O)(OC)OC,8.93%
8,ClCC(Cl)Cl,0.231%
9,N#CCNCC#N,0.143%
10,Oc1c(Cl)cccc1Cl,1.24%
11,O=[N+]([O-])c1cccc2cccnc12,-4.88%
12,CC(C)(C)NCC(O)c1cc(Cl)c(N)c(Cl)c1 (stereo not given),3.01% [at 35.3 µM]
13,O=C1c2ccccc2C(=O)c2ccccc21,16.4% [at 15.8 µM]
14,NC1=NC(=O)C(c2ccccc2)O1 (stereo not given),8.46% [at 35.3 µM]
15,COc1cc(OC)nc(NC(=O)NS(=O)(=O)c2ncccc2C(=O)N(C)C)n1,7.32%
16,CNC(=O)O/N=C(\C)SC,5.57%
17,C=C(C)[C@@H]1CC=C(C=O)CC1,-2.72%
18,COC(=O)C1=CCCN(C)C1,0.785% [at 35.3 µM]
19,CN/C(=N\[N+](=O)[O-])NCC1CCOC1 (stereo not given),9.09%
20,CCNc1nc(NC(C)C)nc(OC)n1,-9.8%

row,SMILES,"activity change, negative = cytotoxicity"
1,c1cc2c(c(N3CCNCC3)c1)OCCO2,-1.49% [at 35.3 µM]
2,COc1cc(OC)nc(Sc2cccc(Cl)c2C(=O)O)n1,9.33%
3,CCCCCCI,-6.78%
4,CC1=NNC(=O)N(/N=C/c2cccnc2)C1,5.78%
5,CNC(=O)N(C)c1nc2ccccc2s1,-18.1%
6,Nc1ccccc1Cl,4.86%
7,CCN(Cc1ccc(Cl)nc1)/C(=C/[N+](=O)[O-])NC,3.17% [at 35.3 µM]
8,CC1(C)CON(Cc2ccccc2Cl)C1=O,-0.931%
9,C#CCN1C(=O)COc2cc(F)c(N3C(=O)C4=C(CCCC4)C3=O)cc21,-1.27%
10,CCN(CC)C(C)C(=O)c1ccccc1 (stereo not given),5.99% [at 35.3 µM]
11,COc1ccc(C(=O)N2CCCC2=O)cc1,4.98% [at 35.3 µM]
12,O=C(N[C@H]1CN2CCC1CC2)c1cc2ccoc2cn1,-1.17%
13,Cc1cc(C)nc(Nc2ccccc2)n1,-9.37%
14,CCOC(=O)CP(=O)(OCC)OCC,0.0288%
15,CN1CCN(C(=O)O[C@H]2c3nccnc3C(=O)N2c2ccc(Cl)cn2)CC1,3.43% [at 35.3 µM]
16,N#Cc1c(Cl)cccc1Cl,7.02%
17,CCCCOC(=O)c1ccccc1N,-4.51%
18,CCOC(=O)/C=C(C)/C=C/C[C@@H](C)CCCC(C)C,10.3%
19,CCC(C)n1c(=O)[nH]c(C)c(Br)c1=O (stereo not given),-1.84%
20,NC(=O)c1cc([N+](=O)[O-])cc([N+](=O)[O-])c1,4.76% [at 35.3 µM]
